Activity calls are given as the source filed them.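 The calls were made as follows, unless noted: active = NADPH fluorescence slope more negative than the mean of all samples by about 3 SD, 99.7% confidence; inactive = the rest.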

14 molecules from PubChem BioAssay can be followed below.

Test [1] can be described thus: inhibitors of TNFa-induced NFkB p65 translocation, primary screen, imaging, HUVEC, MLSMR starter and 10KST1 sets (AID 438;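 active = inhibition above 20% together with a positive visual image hit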;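 also: compound added about 3h40 before a 20 min TNFalpha stimulation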;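 as to inhibition: signal is the nuclear over cytoplasmic p65 intensity ratio per well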). The following applies: HUVEC TNFa-induced p65 nuclear translocation; cell count: measured here: nuclei count (cytotoxicity indicator), at 2.08 µM; inhibition: at 2 µM, stronger effect = higher value, 0% TNFa-plus-vehicle, 100% no-TNFa wells.
A short description of test [2]: reduction of polyQ htt aggregates in cells – imaging, exon1htt(103Q)mCFP cells, high-content imaging, primary screen (AID 483;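 active = visual image review flags a hit and inhibition of aggregation exceeds 20%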;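 also: compound exposure lasted 3 days before fixation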;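 as to nuclei count: percent of the per-plate median nuclei count of sample wells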). The following applies: exon1htt(103Q)mCFP cell line, aggregate imaging, at 2 µM; inhibition of aggregation: stronger effect = higher value; nuclei count: measured here: cell count, toxicity.
Test [3] is described as follows: endothelial E-selectin expression blockers – imaging, HUVEC, immunofluorescence, MLSMR starter and 10KST1 sets, primary screen (AID 487;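 active = visually confirmed hit in the image check and inhibition above 20%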;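 as to inhibition: signal is fraction of cell area covered by stained E-selectin grains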;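 as to nuclei count: 100% = median nuclei count of all wells on the same plate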). The note with it: HUVEC TNFalpha-induced E-selectin immunofluorescence imaging, at 2 µM; inhibition: stronger effect = higher value; nuclei count: measured here: cell number, toxicity.
Test [4] addresses Voltage-gated potassium channel subunit beta-2 (Rattus norvegicus) (UniProt P62483). Briefly: inhibitors of rat Kvbeta2 reductase activity – biochemical, NADPH fluorescence, primary screen (AID 622;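 active = fluorescence slope higher than the sample average by over 3 SD, cut at about -0.22 in these data, passing the limit was not always enough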;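 also: slope of raw intensity against log time taken from 70 to 1610 s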). The following applies: recombinant KvBeta, 4-cyanobenzaldehyde reduction, at 10 µM, stronger effect = higher value.
For test [5] the target is unchanged. Briefly: enhancers of rat Kvbeta2 NADPH turnover – biochemical, NADPH fluorescence, primary screen (AID 623).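 Also: fluorescence intensity change per second fitted from 20 to 320 s.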 The note with it: Recombinant KvBeta, NADPH fluorescence decrease slope, 10 min; at 10 µM; stronger effect = lower value.
Test [6] deals with Alpha-2C adrenergic receptor (Homo sapiens) (UniProt P18825). Description: compounds altering alpha2C-coupled GIRK flux – cell-based, HEK293 alpha2C/GIRK1/2, thallium flux, primary screen (AID 624;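 active = fluorescence slope after compound addition differing from the mean of all screened samples at 99.7% confidence, in either direction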;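 also: slope of fluorescence ratio to pre-addition baseline per second over 15 to 24 s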). The note with it: thallium flux BTC fluorescence, at 10 µM, actives lie on both sides.
Test [7] can be described thus: blockers of RIG-like receptor reporter activation – cell-based, Sendai virus stimulus, luciferase, 10K MLSCN set, TLR/RLR signaling modifier project, primary screen (AID 602276;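 active = inhibition at or above 50% at 10 µM; inactive = inhibition below 50%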;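 also: firefly luciferase from ISG56 promoter only with Renilla not read in this screen; 0% = Sendai virus plus DMSO and 100% = medium plus DMSO without virus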). The note with it: HEK293 RL24 IRF3 luciferase reporter, at 10 µM, stronger effect = higher value.
A short description of test [8]: TLR3 IRF3 reporter activation blockers – cell-based, poly I:C stimulus, luciferase, 10K MLSCN set, primary screen (AID 602277;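 active = inhibition of the reporter signal at or above 50%; inactive = inhibition below 50%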). The following applies: HEK293-TLR3 RL24 IRF3 luciferase reporter, at 10 µM, stronger effect = higher value.

Sequence of Alpha-2C adrenergic receptor (Homo sapiens) (P18825 whole entry, looked up): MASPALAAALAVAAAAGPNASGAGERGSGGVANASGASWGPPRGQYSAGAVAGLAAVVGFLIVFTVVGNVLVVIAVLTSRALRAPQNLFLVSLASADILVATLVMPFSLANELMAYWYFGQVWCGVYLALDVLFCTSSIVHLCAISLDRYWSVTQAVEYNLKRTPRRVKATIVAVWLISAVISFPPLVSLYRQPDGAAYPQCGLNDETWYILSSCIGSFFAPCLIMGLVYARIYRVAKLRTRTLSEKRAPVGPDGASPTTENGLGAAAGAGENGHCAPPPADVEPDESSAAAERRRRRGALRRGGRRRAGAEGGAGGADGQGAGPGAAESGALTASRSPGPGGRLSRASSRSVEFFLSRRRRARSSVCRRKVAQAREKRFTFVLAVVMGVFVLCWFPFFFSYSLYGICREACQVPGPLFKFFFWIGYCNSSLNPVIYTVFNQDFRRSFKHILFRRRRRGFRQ
Sequence of Voltage-gated potassium channel subunit beta-2 (Rattus norvegicus) (P62483 whole entry, looked up): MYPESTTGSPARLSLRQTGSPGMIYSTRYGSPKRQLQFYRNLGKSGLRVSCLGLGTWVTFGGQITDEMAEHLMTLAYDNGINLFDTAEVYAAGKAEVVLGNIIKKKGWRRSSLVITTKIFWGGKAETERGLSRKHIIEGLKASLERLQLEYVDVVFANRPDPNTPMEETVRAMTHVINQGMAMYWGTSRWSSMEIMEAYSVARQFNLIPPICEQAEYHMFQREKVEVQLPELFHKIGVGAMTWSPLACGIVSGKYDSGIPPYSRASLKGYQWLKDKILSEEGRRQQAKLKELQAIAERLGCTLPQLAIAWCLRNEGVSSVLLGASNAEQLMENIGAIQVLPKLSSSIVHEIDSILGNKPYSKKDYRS

For the molecule `CCOC(=O)C1CCN(C(=O)COc2ccc(Cl)cc2Cl)CC1`, the cell count in test [1] worked out at 705. The inhibition in test [1] is -5.1% (inactive); in test [3], 4.3% (inactive); in test [7], 3.61% (inactive); in test [8] it was 14.2% (inactive). Further, the inhibition of aggregation in test [2] was 8% (inactive). Further, the nuclei count in test [2] worked out at 103%; in test [3], 104%. For the same molecule, in test [4], the fluorescence slope was -0.613 (inactive). Further, the NADPH fluorescence slope in test [5] was -1.6e-05 (inactive). Besides, the slope in test [6] was 0.00593 (inactive).

As to `COc1cc(C2c3c(n[nH]c3C)C(=O)N2c2ccc(Br)cc2)ccc1O` (centres undefined), the cell count in test [1] is 677. In addition, the inhibition was -3.9% (inactive) in test [1], 3.2% (inactive) in test [3], 8.55% (inactive) in test [7] and 24.2% (inactive) in test [8]. In addition, the inhibition of aggregation in test [2] was 1.5% (inactive). The values for the nuclei count in test [2] and in test [3] were 100% and 106%, respectively. Further, the fluorescence slope in test [4] is -0.408 (inactive). The NADPH fluorescence slope in test [5] was -1.5e-06 (inactive). Also, in test [6], the slope is 0.00373 (inactive).

As to `Cc1cccc(CC(=O)Nc2c3c(nn2-c2cccc(Cl)c2)CS(=O)C3)c1` (centres undefined), the cell count in test [1] was 394. In addition, the inhibition in test [1] was 1% (inactive); in test [3] it was -27.9% (inactive); in test [7] it was -10.3% (inactive); in test [8], -33.4% (inactive). In test [2], the inhibition of aggregation is -17.3% (inactive). Also, the figures for the nuclei count in test [2] and in test [3] were 106% and 110%, respectively. Also, the fluorescence slope in test [4] was -0.57 (inactive). Besides, the NADPH fluorescence slope in test [5] was 2.8e-05 (inactive). For the same molecule, in test [6], the slope was 0.00504 (inactive).

In the case of `COc1ccc(S(=O)(=O)n2nc(OC(=O)c3ccc(C)cc3)cc2N)cc1`, the cell count in test [1] was found to be 566. Besides, the inhibition in test [1] was -19.6% (inactive); in test [3], -31% (inactive); in test [7], 14% (inactive); in test [8] it was 19.2% (inactive). Moreover, the inhibition of aggregation in test [2] was -9.1% (inactive). Moreover, the nuclei count in test [2] worked out at 106%; in test [3], 144%. Besides, the fluorescence slope in test [4] is -0.337 (inactive). Also, the NADPH fluorescence slope in test [5] was -1.2e-06 (inactive). In test [6], the slope is 0.00323 (inactive).

For `N#CC(C(=O)NCCc1ccccc1)c1nc2ccccc2nc1N1CCOCC1` (centres undefined), the cell count in test [1] came out at 389. The inhibition in test [1] was 5.7% (inactive); in test [3], -176% (inactive); in test [7] it was -27.6% (inactive); in test [8] it was -40.4% (inactive). Further, the inhibition of aggregation in test [2] is -43.6% (inactive). The nuclei count in test [2] is 103%; in test [3], 118%. Besides, the fluorescence slope in test [4] was -0.401 (inactive). In test [5], the NADPH fluorescence slope is -2e-05 (inactive). The slope in test [6] is 0.00348 (inactive).

As for `CCn1cc(C(=O)NC2CCc3ccccc32)c(=O)c2ccc(C)nc21` (centres undefined), in test [1], the cell count was found to be 727. The inhibition in test [1] was -2.2% (inactive); in test [3] it was -37% (inactive); in test [7], 7.46% (inactive); in test [8], 13.4% (inactive). The inhibition of aggregation in test [2] was -0.4% (inactive). Moreover, the nuclei count in test [2] is 100%; in test [3], 110%. In addition, in test [4], the fluorescence slope was -0.559 (inactive). The NADPH fluorescence slope in test [5] was 2.4e-05 (inactive). Moreover, the slope in test [6] was 0.00594 (inactive).

`O=C(CSCc1ccccn1)Nc1ccccc1`: the cell count in test [1] stood at 312. The inhibition in test [1] was -8% (inactive); in test [3], 4.8% (inactive); in test [7], -30.9% (inactive); in test [8], -49% (inactive). Besides, the inhibition of aggregation in test [2] was 21.9% (inactive). The nuclei count in test [2] was determined as 95.1%; in test [3], 98.8%. The fluorescence slope in test [4] is -0.437 (inactive). Also, the NADPH fluorescence slope in test [5] is -4.9e-05 (inactive). Also, the slope in test [6] is 0.00582 (inactive).

On to `O=C(Oc1cccc2cccnc12)c1cccc(-n2cnnn2)c1`, for which the cell count in test [1] is 461. Further, the inhibition in test [1] was 2.7% (inactive); in test [3], -16.1% (inactive); in test [7], 15% (inactive); in test [8] it was 24.5% (inactive). Besides, in test [2], the inhibition of aggregation was -8.5% (inactive). Moreover, the values for the nuclei count in test [2] and in test [3] were 105% and 93.4%, respectively. In addition, the fluorescence slope in test [4] was -0.494 (inactive). Besides, the NADPH fluorescence slope in test [5] is -3.7e-05 (inactive). The slope in test [6] was 0.00392 (inactive).

For the molecule `CCCc1nnc2n1N=C(c1ccc(OC)c(OC)c1)CS2`, the cell count in test [1] is 321. For the same molecule, the inhibition in test [1] was -12.4% (inactive); in test [3], 12.3% (inactive); in test [7], 16.9% (inactive); in test [8] it was 37.3% (inactive). For the same molecule, in test [2], the inhibition of aggregation was -0.1% (inactive). The nuclei count in test [2] came to 83.3%; in test [3], 99.3%. Besides, the fluorescence slope in test [4] was -0.584 (inactive). The NADPH fluorescence slope in test [5] is -5.6e-05 (inactive). In addition, the slope in test [6] is 0.00347 (inactive).

Take `CCOC(=O)N(C)c1ccc(C(O)(C(F)(F)F)C(F)(F)F)cc1`: in test [1], the cell count was 601. The inhibition in test [1] was -8.6% (inactive); in test [3] it was -58.6% (inactive); in test [7] it was -1.35% (inactive); in test [8], 100% (active). Moreover, the inhibition of aggregation in test [2] was -12.5% (inactive). Moreover, the nuclei count in test [2] stood at 105%; in test [3], 109%. Besides, the fluorescence slope in test [4] is -0.369 (inactive). In addition, in test [5], the NADPH fluorescence slope was -6.4e-05 (inactive). In addition, the slope in test [6] was 0.0041 (inactive).

With `Cc1cccc(Cn2c(SCC(=O)Nc3ccccc3)nc3c2c(=O)[nH]c(=O)n3C)c1`, in test [1], the cell count was 467. In addition, the inhibition is 5.4% (inactive) in test [1], 4.7% (inactive) in test [3], 14.6% (inactive) in test [7] and 13.4% (inactive) in test [8]. In addition, in test [2], the inhibition of aggregation is 44.6% (inactive). The nuclei count in test [2] was 83.4%; in test [3] it was 89.8%. The fluorescence slope in test [4] was -0.394 (inactive). Besides, the NADPH fluorescence slope in test [5] is 2.9e-05 (inactive). Also, the slope in test [6] is 0.0074 (inactive).

On to `CCCOc1ccccc1C1CC(=O)Nc2cc3c(cc21)OCCO3` (centres undefined), for which the cell count in test [1] turned out to be 647. The inhibition in test [1] was 4.9% (inactive); in test [3], 29.7% (inactive); in test [7], -3.13% (inactive); in test [8], 78% (active). In addition, in test [2], the inhibition of aggregation was 6.6% (inactive). For the same molecule, the results for the nuclei count in test [2] and in test [3] were 39.3% and 97.2%, respectively. Also, the fluorescence slope in test [4] was -0.628 (inactive). Moreover, the NADPH fluorescence slope in test [5] is -2e-05 (inactive). Also, the slope in test [6] is 0.00236 (inactive).

Take `O=C(CSc1nnc(-c2ccccc2F)o1)OCc1ccccc1`: the cell count in test [1] was found to be 323. The inhibition was 8.7% (inactive) in test [1], -69.6% (inactive) in test [3], 4.91% (inactive) in test [7] and 34.1% (inactive) in test [8]. In addition, in test [2], the inhibition of aggregation was -1.8% (inactive). The nuclei count came to 89.1% in test [2] and 99.9% in test [3]. Besides, the fluorescence slope in test [4] is -0.428 (inactive). Also, in test [5], the NADPH fluorescence slope was 1.9e-05 (inactive). Moreover, the slope in test [6] is 0.00527 (inactive).

Take `COc1ccc(OCC(=O)N2CC3(C)CC2CC(C)(C)C3)cc1` (centres undefined): in test [1], the cell count turned out to be 403. For the same molecule, the inhibition in test [1] is -0.6% (inactive); in test [3] it was -55.8% (inactive); in test [7], 20% (inactive); in test [8], 26.7% (inactive). For the same molecule, the inhibition of aggregation in test [2] was -6.4% (inactive). In addition, the nuclei count in test [2] is 122%; in test [3] it was 97.4%. Besides, the fluorescence slope in test [4] is -0.495 (inactive). Moreover, the NADPH fluorescence slope in test [5] is -6.6e-06 (inactive). The slope in test [6] is 0.004 (inactive).
